GIRK2 act = activators of NPY4-receptor-primed GIRK2 channels, summary, cell-based, HEK293, thallium flux | G protein-activated inward rectifier potassium channel 2 (Homo sapiens), P48051 | HEK293 GIRK2/NPY4 cells, thallium flux fluorescence | activation (% efficacy), % for hits at 37.5 µM | 34,000 tested, under 10 active;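 active means primary screen hit, no activity in plain HEK293 cells, and in GIRK2-only cells above 5% efficacy rising with concentration; inactive means the rest, including fluorescent compounds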;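 further: efficacy is normalized control-subtracted fluorescence 15 s after thallium addition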
AMPAR-TARP mod = modulators of GluA2-stargazin AMPA receptor complexes, primary screen, cell-based, membrane potential dye. Voltage-dependent calcium channel gamma-2 subunit (Mus musculus) + Glutamate receptor 2 …. HEK293 GluA2+stargazin, membrane potential dye (FDSS), glutamate EC50; hits were called plate by plate, in both directions. calls only at 30 µM. 3.5% of 40,000 active. AID 1259245, 2017;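 active means any of four per-well response measures lying three or more SD from its plate-wide compound average, in either direction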
Of the large screens only hits and unclear results are named; the others gave an inactive call. This excerpt belongs to a sample that is enriched for hits.

O=C(CCc1ccccc1)Nc1ccc2c(c1)CN(S(=O)(=O)c1ccccc1)CC2	none
Cc1cnc2c(c1SCC(=O)N1CCCCC1)c(=O)n(C)c(=O)n2C	none
O=C(Nc1ccc2c(c1)CN(C(=O)c1cccs1)CC2)c1ccc2nsnc2c1	none
Cc1cc(C)c2sc(N(Cc3cccnc3)C(=O)c3cc(C)no3)nc2c1	none
COc1ccc(OCC(=O)Nc2ccc(N3CCCCC3=O)c(C)c2)cc1	none
Cc1ccc(S(=O)(=O)N2CCCCC2CC(=O)NC2CCCCC2)cc1 (centres undefined)	none (no result: GIRK2 act)
COc1ccc(S(=O)(=O)CC(=O)Nc2nc(-c3cc(Cl)ccc3Cl)cs2)cc1	none
Cc1cc2c(cc1C)NC(CC(=O)NCC(C)C)C(=O)N2 (centres undefined)	none (no result: GIRK2 act)
Cc1ccc(NC(=O)C(=O)NCC(c2cccc3ccccc23)N(C)C)cc1F (centres undefined)	none (no result: AMPAR-TARP mod)
O=C(c1c(F)cccc1Cl)N1CCN(c2ncnc3c2nnn3-c2ccccc2)CC1	none (no result: GIRK2 act)
COC(=O)C12CC3CC(CC(NC(=O)c4ccc[nH]c4=O)(C3)C1)C2	none (no result: GIRK2 act)
O=C(Nc1ccc(Br)cc1F)c1ccc(=O)n(Cc2ccccc2)c1	none
Cc1ccc(C)c(OCC(=O)Nc2c(C)cccc2C(C)C)c1C	AMPAR-TARP mod active
CSc1ccccc1NC(=O)c1cc2n(n1)C(C(F)(F)F)CC(c1ccco1)N2 (centres undefined)	none (no result: GIRK2 act)
Cc1cc(C)c(NC(=O)Cn2ncn3nc4c(c3c2=O)CCCC4)c(C)c1	none
CC(C)(C)C(=O)Nc1sc2c(c1C#N)CCN(Cc1ccccc1)C2	AMPAR-TARP mod active
O=C(c1ccco1)N1CCC(Cn2cccn2)CC1	none
O=C(Nc1ccc(N2CCCS2(=O)=O)cc1)Nc1ccc(Cl)c(Cl)c1	AMPAR-TARP mod active
CCOC(=O)c1sc(NC(=O)C2CCCN2S(C)(=O)=O)c(C(=O)OCC)c1C (centres undefined)	none
COc1ccc(/C=C2\Oc3cc(O)ccc3C2=O)cc1OC	AMPAR-TARP mod active (no result: GIRK2 act)
COc1ccc(C)cc1S(=O)(=O)N1CC(C)CC(C)C1 (centres undefined)	none (no result: GIRK2 act)
COc1ccc(-c2nc(CCNC(=O)CCCn3nc(-c4cccs4)ccc3=O)cs2)cc1	none
COCc1c(C(=O)NC2CCCC2)nnn1-c1ccc(C)cc1	AMPAR-TARP mod active
NC(=O)CSc1nc(-c2ccccc2)c(NC(=O)CCc2ccccc2)s1	AMPAR-TARP mod active
CC1CCN(c2nc3c(c(=O)[nH]c(=O)n3C)n2CC(O)COc2ccc(Cl)cc2)CC1 (centres undefined)	none (no result: GIRK2 act)
Cc1c(C(=O)N(C)C2CCCCC2)c(C(F)(F)F)nn1C1CCCN(C)C1 (centres undefined)	none
COc1ccc2sc(N(CCN3CCOCC3)C(=O)c3cc(Cl)sc3Cl)nc2c1	none
Cc1cc(C)c2c(n1)nn1c(NCCOCCO)cc(C)nc21	AMPAR-TARP mod active
Cc1ccccc1CC(=O)NCCn1nc(-c2cccs2)ccc1=O	AMPAR-TARP mod active
O=C(Cc1ccc(F)cc1)NCC1CCN(C2CCCC2)CC1	none (no result: AMPAR-TARP mod)
Cc1nc2c(sc3cccc(F)c32)c(=O)n1CC(=O)NC1CCCCC1	none (no result: AMPAR-TARP mod)
O=C(Nc1ccc2c(c1)CN(C(=O)c1cccs1)CC2)c1cnccn1	AMPAR-TARP mod active
O=C(NCC(O)(c1ccccc1)C(F)(F)F)C1c2ccccc2Oc2ccccc21 (centres undefined)	AMPAR-TARP mod active
O=C(Nc1ccccc1Cl)c1ccc(=O)n(Cc2ccccc2F)c1	none
CCCc1c(C(=O)NC2CCCCC2)nnn1-c1ccccc1	AMPAR-TARP mod active
Cc1cc(C(C)(C)C)cc(S(=O)(=O)Nc2c(C)n(C)n(-c3ccccc3)c2=O)c1C	AMPAR-TARP mod active (no result: GIRK2 act)
COc1ccc(NC(=O)CSC2=NC(C)(C)N=C2c2ccccc2)cc1OC	none
O=C(NCCn1nc(-n2cccn2)ccc1=O)C1c2ccccc2Oc2ccccc21	none (no result: AMPAR-TARP mod)
CSCCn1c(=NC(=O)c2cc(C)no2)sc2ccccc21	none
COc1ccc(-c2nnc3ccc(OCCNC(=O)c4ccco4)nn23)cc1	AMPAR-TARP mod active
Cc1c(C)n2c3c(=O)n(CCN4CCCCC4)c(=O)n(C)c3nc2n1C1CCCC1	none
O=C(CCN1C(=O)c2ccccc2S1(=O)=O)Nc1ccc(S(=O)(=O)Nc2nccs2)cc1	none
COc1cccc(C(CNC(=O)C(=O)Nc2cc(C)nc3ccccc23)N2CCOCC2)c1 (centres undefined)	none
COc1ccc(S(=O)(=O)CC(=O)N2CCN(c3nc4c(C)ccc(Cl)c4s3)CC2)cc1	none (no result: GIRK2 act)
COc1ccc(S(=O)(=O)Nc2nc(C(=O)Nc3ccc(C(C)C)cc3)cs2)cc1	AMPAR-TARP mod active
COC(=O)c1ccc(COC(=O)c2ccc(C)c([N+](=O)[O-])c2)cc1	none (no result: GIRK2 act)
COC(=O)c1cc(C(C)C)nc2c1c(C)nn2C1CCS(=O)(=O)C1 (centres undefined)	none (no result: AMPAR-TARP mod)
CCCn1c(-c2ccc(OC)cc2)nc2c(c(=O)c3ccccc3n2C)c1=O	none (no result: GIRK2 act)
Cc1cc(C)c(S(=O)(=O)N(C)c2c(C)cccc2C)cc1N(C)S(=O)(=O)c1ccccc1	none (no result: GIRK2 act)
COc1cccc(-c2nnc3ccc(OCCNC(=O)NC4CCCCC4)nn23)c1	AMPAR-TARP mod active
Cc1cc([N+](=O)[O-])ccc1NC(=O)C(=O)NCCN1CCOCC1	none (no result: GIRK2 act)
COc1ccc(CCC(=O)NCCn2ncc3c(N4CCCCC4)ncnc32)cc1	AMPAR-TARP mod active
CC(=O)c1ccc(N2CCN(S(=O)(=O)CCCOc3ccc4c(c3)OCO4)CC2)cc1	none (no result: AMPAR-TARP mod)
